High-throughput results deposited in PubChem BioAssay by Broad Institute.
Only some compounds are listed: those with a hit (about 6.7% of all), similar ones and a draw of the others.
T cruzi growth-1 – inhibitors of T. cruzi proliferation; T. cruzi beta-gal in NIH3T3, GalScreen luminescence, 90 h; inhibition, % at 8.34 µM; 77,000 tested, 5.9% active; AID 624255;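 active = mean inhibition above about 93%, with at least 55% of replicates each passing it, limit read from the data, passing the limit was not always enough; inconclusive = only one of those two conditions holds; inactive = neither condition holds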
C diff growth – inhibitors of Clostridium difficile growth; Clostridium difficile clinical isolate growth, OD600, 24 h; stronger effect = lower value; AID 1259249; growth activity, negative = inhibition, % at 16 µg/mL (by protocol); 86,000 tested, 0.25% active;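 active = mean growth activity at or below -80% and every replicate also at or below -80%; inconclusive = mean at or below -80% but some replicate above -80%; inactive = mean growth activity above -80%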
Pf Dd2 growth – inhibitors of Plasmodium falciparum Dd2 growth | P. falciparum Dd2 growth, SYBR Green, 72 h; stronger effect = lower value | activity change, % at 10 µM | 94,000 tested, 2.3% active; in the data active = activity change below about -80%; inconclusive = no clear call, values can overlap the other calls
T cruzi growth-2 – inhibitors of T. cruzi proliferation. shares compounds with T cruzi growth-1. 5,600 tested, 72% active. AID 651739. inhibition, % at 8.35 µM. T. cruzi beta-gal in NIH3T3, GalScreen luminescence, 90 h;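 active = mean replicate inhibition above about 95% and at least 55% of replicates individually reaching it, limit read from the data; inconclusive = only one of the two criteria is met; inactive = neither criterion is met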
T cruzi growth-3 – inhibitors of T. cruzi proliferation. T. cruzi beta-gal in NIH3T3, GalScreen luminescence, 90 h. 5,600 tested, 21% active. inhibition, % at 2.09 µM. AID 651740. shares compounds with T cruzi growth-1;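 active = mean inhibition above about 95%, with at least 55% of replicates also reaching it, limit read from the data; inconclusive = meets just one of the two conditions; inactive = meets neither condition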
NIH3T3 tox – cytotoxicity in mouse NIH/3T3 fibroblasts; cytotoxicity (signal decrease), % at 8.35 µM; shares compounds with T cruzi growth-1; AID 651742; 5,600 tested, 14% active; NIH/3T3 viability, CellTiter-Glo ATP luminescence, 90 h;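 active = mean signal decrease across replicates above about 35% based on untreated-well scatter, with enough replicates individually passing, limit read from the data; inconclusive = no rule stated though some were filed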
3T3 cytotox 2 – cytotoxicity in mouse NIH/3T3 fibroblasts | shares compounds with T cruzi growth-1 | NIH/3T3 viability, CellTiter-Glo ATP luminescence, 90 h | inhibition, % at 24.9 µM | 5,600 tested, 56% active | AID 651744;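 active = mean loss of cell viability signal at or above a set limit, and enough replicates individually reaching it; inconclusive = meets only the mean limit or only the replicate share; inactive = meets neither condition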
Of the large screens only hits and unclear results are named; the others gave an inactive call (follow-up assays come after a bar, where shown).

O=C(C[C@@H]1CC[C@H]2[C@@H](COC[C@H](O)CN2Cc2ccc3c(c2)OCO3)O1)N1CCOCC1	none (no result: C diff growth)
COCCNC(=O)C[C@@H]1C[C@@H]2c3cc(NS(=O)(=O)c4ccc(F)cc4)ccc3O[C@@H]2[C@@H](CO)O1	none
COc1ccc(S(=O)(=O)Nc2ccc3c(c2)C(=O)N([C@H](C)CO)C[C@@H](C)[C@H](CN(C)Cc2ccc4c(c2)OCO4)OCCCC[C@H](C)O3)cc1	T cruzi growth-1 inconclusive | T cruzi growth-2 108 | T cruzi growth-3 inactive | NIH3T3 tox inactive | 3T3 cytotox 2 105
C[C@H]1CN([C@@H](C)CO)S(=O)(=O)c2ccc(-c3ccncc3)cc2O[C@@H]1CN(C)Cc1ccncc1	T cruzi growth-1 100 | T cruzi growth-2 96 | T cruzi growth-3 97 | NIH3T3 tox inactive | 3T3 cytotox 2 65
CN1CCN(C(=O)C[C@@H]2CC[C@H]3[C@@H](COc4ccc(NC(=O)C5CCCC5)cc4C(=O)N3C)O2)CC1	none (no result: T cruzi growth-1)
Cc1ccc(S(=O)(=O)Nc2ccc3c(c2)C(=O)N([C@@H](C)CO)C[C@@H](C)[C@H](CN(C)S(=O)(=O)c2c(C)noc2C)OCCCC[C@@H](C)O3)cc1	none
O=C(NCC[C@H]1CC[C@@H](NS(=O)(=O)c2cccc(F)c2)[C@H](CO)O1)C1CC1	none (no result: C diff growth)
C[C@@H]1CN([C@@H](C)CO)C(=O)c2cccc(NC(=O)Nc3ccc(C(F)(F)F)cc3)c2O[C@H]1CN(C)Cc1ccc2c(c1)OCO2	T cruzi growth-1 inconclusive (no result: C diff growth) | T cruzi growth-2 105 | T cruzi growth-3 117 | NIH3T3 tox inactive | 3T3 cytotox 2 55
O=C(C[C@@H]1C=C[C@H](NC(=O)C2CCOCC2)[C@H](CO)O1)NCC1CC1	none (no result: C diff growth)
CNC[C@H]1Oc2cc(C#Cc3ccc(OC)cc3)ccc2S(=O)(=O)N([C@H](C)CO)C[C@@H]1C	T cruzi growth-1 109, Pf Dd2 growth -86 | T cruzi growth-2 98 | T cruzi growth-3 inconclusive | NIH3T3 tox 39 | 3T3 cytotox 2 105
C[C@H]1CCCCO[C@H](CN(C)C(=O)Nc2ccccc2)[C@@H](C)CN([C@@H](C)CO)C(=O)c2cc(NS(=O)(=O)c3ccccc3)ccc2O1	none (no result: T cruzi growth-1, C diff growth)
O=C(Nc1cccc(F)c1)N[C@H]1CC[C@@H](CCNS(=O)(=O)c2cccc(Cl)c2)O[C@@H]1CO	none (no result: C diff growth)
CO[C@@H]1CN(C)C(=O)c2ccc(NC(=O)C3CC3)cc2OC[C@H](C)N(CC2CCOCC2)C[C@H]1C	none
C[C@@H]1CN([C@@H](C)CO)C(=O)c2cccc(N(C)C)c2O[C@@H]1CN(C)C(=O)Nc1ccccc1	none
C[C@H](CO)N1C[C@H](C)[C@@H](CN(C)C(=O)CN(C)C)Oc2cc(C#CCN(C)C)ccc2S1(=O)=O	none
COCC#Cc1ccc2c(c1)O[C@@H](CN(C)S(=O)(=O)c1cccc(F)c1)[C@H](C)CN([C@H](C)CO)S2(=O)=O	none
COc1ccc(CN(C)C[C@H]2Oc3ccc(NS(=O)(=O)c4ccc(OC)cc4)cc3CC(=O)N([C@H](C)CO)C[C@H]2C)cc1	none
O=C(C[C@H]1CC[C@H]2[C@@H](COC[C@H](O)CN2S(=O)(=O)c2ccc(F)cc2)O1)NCc1ccc(Cl)c(Cl)c1	none
C[C@@H]1CN([C@@H](C)CO)S(=O)(=O)c2ccc(C#CC3CC3)cc2O[C@H]1CN(C)Cc1ccccn1	T cruzi growth-1 inconclusive | T cruzi growth-2 100 | T cruzi growth-3 inactive | NIH3T3 tox 64 | 3T3 cytotox 2 72
O=C(Nc1cc(Cl)cc(Cl)c1)N[C@H]1CC[C@H](CCNS(=O)(=O)c2cccc(F)c2)O[C@H]1CO	T cruzi growth-1 176 | T cruzi growth-2 104 | T cruzi growth-3 inactive | NIH3T3 tox inactive | 3T3 cytotox 2 57
OC[C@H]1[C@@H](c2ccc(C#Cc3ccccc3)cc2)[C@@H]2CN(Cc3cncnc3)CCCCN12	none
COc1ccc2c3c(n(C)c2c1)[C@H](CO)N(C(=O)CC1CC1)CC31CCN(C(=O)NC(C)C)CC1	none (no result: T cruzi growth-1)
C/C=C/c1ccccc1[C@@H]1[C@H](C#N)N(c2ncc(CC)s2)[C@H]1CO	none (no result: T cruzi growth-1)
OC[C@@H]1[C@H](c2ccc(C#CC3CC3)cc2)[C@H]2CN(CCC(F)(F)F)CCCCN12	T cruzi growth-1 105 | T cruzi growth-2 108 | T cruzi growth-3 inconclusive | NIH3T3 tox inactive | 3T3 cytotox 2 104
O=C(C[C@@H]1CC[C@@H]2[C@H](COC[C@@H](O)CN2C(=O)c2cccnc2)O1)Nc1ccc(-c2ccccc2)cc1	none
COc1ccc(S(=O)(=O)Nc2ccc3c(c2)CC(=O)N([C@H](C)CO)C[C@H](C)[C@H](CN(C)Cc2ccccc2)O3)cc1	none
Cc1ccc(-c2ccc3c(c2)O[C@H](CN(C)C(=O)C2CCCCC2)[C@H](C)CN([C@@H](C)CO)S3(=O)=O)cc1	T cruzi growth-1 118 (no result: C diff growth) | T cruzi growth-2 inactive | T cruzi growth-3 inactive | NIH3T3 tox 50 | 3T3 cytotox 2 106
O=C(NCC[C@@H]1CC[C@H](NS(=O)(=O)c2cccc(Cl)c2)[C@H](CO)O1)c1cnccn1	none
COc1ccccc1NC(=O)N(C)C[C@@H]1Oc2ncc(C#CCC(C)C)cc2C(=O)N([C@H](C)CO)C[C@@H]1C	none
O=C(Nc1cccc(F)c1)N1CCCCN2[C@@H](CO)[C@@H](c3ccc(C#CC4CC4)cc3)[C@@H]2C1	none
C[C@@H]1CN([C@H](C)CO)C(=O)c2ccccc2-c2ccccc2CO[C@@H]1CN(C)C(=O)Nc1ccccc1C(F)(F)F	none
O=C(O)[C@@H]1[C@@H](CO)[C@@H]2Cn3c(ccc(/C=C/c4ccccc4)c3=O)[C@@H]2N1Cc1ccc2c(c1)OCO2	T cruzi growth-1 102 (no result: Pf Dd2 growth) | T cruzi growth-2 inactive | T cruzi growth-3 inactive | NIH3T3 tox inactive | 3T3 cytotox 2 101
C[C@@H]1CN([C@H](C)CO)C(=O)c2cc(NS(=O)(=O)c3ccc(Cl)cc3)ccc2O[C@@H](C)CCCCO[C@@H]1CN(C)C(=O)C1CCCCC1	T cruzi growth-1 inconclusive | T cruzi growth-2 100 | T cruzi growth-3 inactive | NIH3T3 tox inactive | 3T3 cytotox 2 80
